Inconclusive results are not listed. Calls of active or inactive are those of the source. Unless noted, no cut-off is given here; in the data, nearly all actives have AC50 up to about 30 µM.
assay: growth inhibition of DIPG glioma cells, dose response, cell-based, SU-DIPG-XIII, MIPE5.0, CellTiter-Glo, qHTS (AID 1347064; cut-off not given, nearly all actives have AC50 up to about 23 µM;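 for AC50: cells exposed to compound for 48 hours before the viability read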); settings: SU-DIPG-XIII viability, CellTiter-Glo ATP luminescence

Row | Structure (SMILES) | outcome | AC50
1 | COc1cccc(-c2cc(=O)c3ccccc3o2)c1N | inactive | 
2 | O=Nc1c(-c2c(O)[nH]c3cc(Br)ccc23)[nH]c2ccccc12 |  | 14.8 µM (active)
3 | O=c1[nH]nc(Sc2ncc([N+](=O)[O-])s2)n1-c1ccc2c(c1)OCCO2 |  | 3.72 µM (active)
4 | N[C@H](CSC(c1ccccc1)(c1ccccc1)c1ccccc1)C(=O)O | inactive | 
5 | CS(=O)c1ccc(-c2nc(-c3ccc(F)cc3)c(-c3ccncc3)[nH]2)cc1 (stereo not drawn) | inactive | 
6 | O=C(O)CCc1ccc(NCc2cccc(Oc3ccccc3)c2)cc1 | inactive | 
7 | Oc1ccc2ccccc2c1SSc1c(O)ccc2ccccc12 |  | 14.8 µM (active)
8 | CC(Oc1ccc(O)cc1)(P(=O)(O)O)P(=O)(O)O | inactive | 
9 | CCN(CC)CCCC(C)Nc1nc(C)cc(Nc2ccc3nc(C)cc(N)c3c2)n1 (stereo not drawn) | inactive | 
10 | CN1C(=O)C(Cc2c[nH]c3ccccc23)NC1=S (stereo not drawn) | inactive | 
11 | COc1ccc([C@@H]2CNC(=O)C2)cc1OC1CCCC1 | inactive | 
12 | O=C1Nc2ccc(I)cc2/C1=C/c1cc(Br)c(O)c(Br)c1 | inactive | 
13 | O=C(O)C1CCCN(CCC=C(c2ccccc2)c2ccccc2)C1 (stereo not drawn) | inactive | 
14 | CCOc1ccc(Nc2nc(-c3c(C)nc4ccccn34)cs2)cc1 |  | 0.059 µM (active)
15 | Nc1ncnc2nc(-c3ccc(N4CCOCC4)nc3)cc(-c3cccc(Br)c3)c12 | inactive | 
16 | O=C1NC(=O)C(c2ccccc2[N+](=O)[O-])=C1Nc1ccc(O)c(Cl)c1 | inactive | 
17 | Cc1cc(NC(=O)Nc2ccc(N(C)C)cc2)c2cc(F)cc(F)c2n1 | inactive | 
18 | COc1cc(OC)c(NC(=O)Nc2cc(C)on2)cc1Cl | inactive | 
19 | NC(=O)c1ccc2[nH]ccc2c1 | inactive | 
20 | CCOC(=O)C1=C(C)NC(=S)NC1c1cccc(O)c1 (stereo not drawn) | inactive | 
21 | Cc1cc(I)ccc1Nc1c(C(=O)NOCC2CC2)cc(F)c(F)c1F |  | 6.61 µM (active)
22 | COc1ccc(CCN(C)CCCOc2ccc(S(=O)(=O)c3c(C(C)C)c4ccccc4n3C)cc2)cc1OC |  | 23.5 µM (active)
23 | CCC(C)N(C)C(=O)c1cc2ccccc2c(-c2ccccc2Cl)n1 (stereo not drawn) | inactive | 
24 | COC1CCC(C(=O)c2ccc3nc4c(cc3c2)CCCO4)CC1 (stereo not drawn) | inactive | 
25 | O=C(O)c1ccc(-c2c[nH]c3ncc(-c4ccccc4)cc23)cc1C1CCCC1 | inactive | 
26 | CC(C)[C@H](CO)Nc1nc(Nc2ccc(C(=O)O)c(Cl)c2)c2ncn(C(C)C)c2n1 | inactive | 

assay: viability loss in pontine glioma line – cell-based, SU-DIPG-XXV, MIPE5.0, CellTiter-Glo, qHTS, dose response (AID 1347065; cut-off not given, nearly all actives have AC50 up to about 26 µM;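 note: cells exposed to compound for 48 hours before ATP readout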); settings: CellTiter-Glo ATP luminescence

Row | Structure (SMILES) | outcome | AC50
27 | CC[C@H](NC(C)C)[C@H](O)c1ccc(O)c2[nH]c(=O)ccc12 | inactive | 
28 | COc1cccc(-c2cc(=O)c3ccccc3o2)c1N | inactive | 
29 | COc1cc2nccc(Oc3ccc(NC(=O)Nc4ccc(F)cc4F)c(F)c3)c2cc1OC |  | 3.32 µM (active)
30 | O=Nc1c(-c2c(O)[nH]c3cc(Br)ccc23)[nH]c2ccccc12 |  | 7.42 µM (active)
31 | O=c1[nH]nc(Sc2ncc([N+](=O)[O-])s2)n1-c1ccc2c(c1)OCCO2 |  | 2.35 µM (active)
32 | O=C(O)CCc1ccc(NCc2cccc(Oc3ccccc3)c2)cc1 | inactive | 
33 | Oc1ccc2ccccc2c1SSc1c(O)ccc2ccccc12 |  | 11.8 µM (active)
34 | CN1C(=O)C(Cc2c[nH]c3ccccc23)NC1=S (stereo not drawn) | inactive | 
35 | CCOc1ccc(Nc2nc(-c3c(C)nc4ccccn34)cs2)cc1 |  | 0.0372 µM (active)
36 | Cc1ccc(/C=N/NC(=O)c2ccccc2Oc2ccccc2)o1 | inactive | 
37 | O=C(O)c1ccc2cc(-c3ccc(O)c(C45CC6CC(CC(C6)C4)C5)c3)ccc2c1 |  | 3.32 µM (active)
38 | COc1cc(OC)c(NC(=O)Nc2cc(C)on2)cc1Cl | inactive | 
39 | NC(=O)c1ccc2[nH]ccc2c1 | inactive | 
40 | CCOC(=O)C1=C(N)Oc2ccc(Br)cc2C1C(C#N)C(=O)OCC (stereo not drawn) |  | 23.5 µM (active)
41 | Cc1cc(I)ccc1Nc1c(C(=O)NOCC2CC2)cc(F)c(F)c1F |  | 9.34 µM (active)
42 | COc1ccc(CCN(C)CCCOc2ccc(S(=O)(=O)c3c(C(C)C)c4ccccc4n3C)cc2)cc1OC |  | 9.34 µM (active)
43 | CCC(C)N(C)C(=O)c1cc2ccccc2c(-c2ccccc2Cl)n1 (stereo not drawn) | inactive | 
44 | COC1CCC(C(=O)c2ccc3nc4c(cc3c2)CCCO4)CC1 (stereo not drawn) | inactive | 
45 | O=C(O)c1ccc(-c2c[nH]c3ncc(-c4ccccc4)cc23)cc1C1CCCC1 | inactive | 
46 | N#Cc1c(O)c2c(-c3ccc(-c4ccccc4O)cc3)csc2[nH]c1=O | inactive | 

assay: SU-DIPG-VI glioma cell viability, MIPE4.0 library, CellTiter-Glo luminescence, qHTS (AID 1347066); settings: CellTiter-Glo ATP luminescence;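 note: cells exposed to compound for 48 hours before readout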

Row | Structure (SMILES) | outcome | AC50
47 | CC[C@H](NC(C)C)[C@H](O)c1ccc(O)c2[nH]c(=O)ccc12 | inactive | 
48 | COc1cc2nccc(Oc3ccc(NC(=O)Nc4ccc(F)cc4F)c(F)c3)c2cc1OC | inactive | 
49 | O=Nc1c(-c2c(O)[nH]c3cc(Br)ccc23)[nH]c2ccccc12 |  | 20.9 µM (active)
50 | O=c1[nH]nc(Sc2ncc([N+](=O)[O-])s2)n1-c1ccc2c(c1)OCCO2 |  | 2.64 µM (active)
51 | N[C@H](CSC(c1ccccc1)(c1ccccc1)c1ccccc1)C(=O)O | inactive | 
52 | CS(=O)c1ccc(-c2nc(-c3ccc(F)cc3)c(-c3ccncc3)[nH]2)cc1 (stereo not drawn) | inactive | 
53 | O=c1cc(-c2cccc3c2Sc2ccccc2S3)oc(N2CCOCC2)c1 | inactive | 
54 | COc1nccc(-c2c(-c3ccc(F)cc3)ncn2C2CCC(O)CC2)n1 (stereo not drawn) | inactive | 
55 | CCOc1cc(C(=O)Nc2ccc(Cl)c(-c3nc4ccccc4[nH]3)c2)cc(OCC)c1OCC | inactive | 
56 | O=C(O)CCc1ccc(NCc2cccc(Oc3ccccc3)c2)cc1 | inactive | 
57 | Oc1ccc2ccccc2c1SSc1c(O)ccc2ccccc12 |  | 23.5 µM (active)
58 | CC(Oc1ccc(O)cc1)(P(=O)(O)O)P(=O)(O)O | inactive | 
59 | CCN(CC)CCCC(C)Nc1nc(C)cc(Nc2ccc3nc(C)cc(N)c3c2)n1 (stereo not drawn) | inactive | 
60 | CN1C(=O)C(Cc2c[nH]c3ccccc23)NC1=S (stereo not drawn) | inactive | 
61 | O=C1Nc2ccc(I)cc2/C1=C/c1cc(Br)c(O)c(Br)c1 | inactive | 
62 | O=C(O)C1CCCN(CCC=C(c2ccccc2)c2ccccc2)C1 (stereo not drawn) | inactive | 
63 | CCOc1ccc(Nc2nc(-c3c(C)nc4ccccn34)cs2)cc1 | inactive | 
64 | Fc1ccc(Cl)cc1-c1nc(Nc2ccncc2)c2nccnc2n1 | inactive | 
65 | Cc1cc(NC(=O)Nc2ccc(N(C)C)cc2)c2cc(F)cc(F)c2n1 | inactive | 
66 | Cc1ccc(/C=N/NC(=O)c2ccccc2Oc2ccccc2)o1 | inactive | 
67 | COc1cc(OC)c(NC(=O)Nc2cc(C)on2)cc1Cl | inactive | 
68 | NC(=O)c1ccc2[nH]ccc2c1 | inactive | 
69 | CCOC(=O)C1=C(C)NC(=S)NC1c1cccc(O)c1 (stereo not drawn) | inactive | 
70 | CCOC(=O)C1=C(N)Oc2ccc(Br)cc2C1C(C#N)C(=O)OCC (stereo not drawn) |  | 20.9 µM (active)
71 | COc1ccc(CCN(C)CCCOc2ccc(S(=O)(=O)c3c(C(C)C)c4ccccc4n3C)cc2)cc1OC | inactive | 
72 | CC(C)[C@H](CO)Nc1nc(Nc2ccc(C(=O)O)c(Cl)c2)c2ncn(C(C)C)c2n1 |  | 23.5 µM (active)
73 | N#Cc1c(O)c2c(-c3ccc(-c4ccccc4O)cc3)csc2[nH]c1=O | inactive | 

— PubChem BioAssay
